Among all 1,400 compounds or so, about 1,000 (71%) were called active. No rule for the calls is given here. So high a share suggests a set chosen from earlier hits. Not all results are given here. Results with a measured potency or affinity are listed apart.

The nature of this experiment: blockers of HIV-1 envelope-mediated cell-cell fusion – cherry-pick, dose response (AID 652057). The settings on record: HeLa-JRFL Env/CEM21 cell fusion, luciferase; series mostly up to 35 µM.
Consider `COc1ccc(/C=C/c2nc(S(=O)(=O)c3ccccc3)c(NCCCN(C)C)o2)cc1OC`, for which the activity change, negative = inhibition result is “inactive”.

As to `CC(C)(C)c1ccc(-n2ncc3c2CCCC3NC(=O)CN2CCCC2=O)cc1` (stereo unspecified), the activity change, negative = inhibition entry was “inactive”.

For the molecule `C[C@H]1CN([C@@H](C)CO)C(=O)c2cc(NS(=O)(=O)c3ccc(F)cc3)ccc2O[C@H]1CN(C)S(=O)(=O)c1ccc(F)cc1`, the activity change, negative = inhibition entry was “inactive”.

In the case of `Cc1noc(C)c1S(=O)(=O)N(C)C[C@H]1Oc2ccc(NC(=O)Nc3ccccc3)cc2CC(=O)N([C@H](C)CO)C[C@H]1C`, the activity change, negative = inhibition result is “inactive”.

For the molecule `Cc1ccc(OCCN2CCN(c3ncnc4sc(C)c(C)c34)CC2)cc1`, the activity change, negative = inhibition entry is “inactive”.

Consider `COC(=O)C1CCN(C(=O)COC(=O)c2cc(S(=O)(=O)N3CCOCC3)ccc2C)CC1`, for which the activity change, negative = inhibition entry was “inactive”.

For the molecule `Nc1ccc(S(=O)(=O)c2ccc(N3CCOCC3)c(N)c2)cc1`, the activity change, negative = inhibition result was “inactive”.

`Cc1onc(-c2ccccc2)c1C(=O)OCCOc1cccc(Cl)c1`: the activity change, negative = inhibition result is “inactive”.

For the molecule `CN(C)CC(=O)Nc1ccc2c(c1)[C@H]1C[C@H](CC(=O)NCc3cccc(F)c3)O[C@@H](CO)[C@H]1O2`, the activity change, negative = inhibition entry is “inactive”.

Turning to `O=C(C[C@@H]1CC[C@@H](NC(=O)c2ccncc2)[C@H](CO)O1)NCCc1ccncc1`, the activity change, negative = inhibition entry was “inactive”.

Turning to `O=C(O)C[C@@H]1CC[C@@H](NC(=O)c2ccncc2)[C@H](CO)O1`, the activity change, negative = inhibition entry was “inactive”.

For `O=C(c1cccc(S(=O)(=O)N2CCN(c3ccccc3)CC2)c1)N1CCCC(C(F)(F)F)C1` (stereo unspecified), the activity change, negative = inhibition result was “inactive”.

Consider `Cc1ccccc1S(=O)(=O)NC(=O)C1(C)CCN1C(=O)CCc1ccc(Cl)cc1Cl` (stereo unspecified), for which the activity change, negative = inhibition entry was “inactive”.

For the molecule `Cn1cc(S(=O)(=O)N2CCOCC2)cc1C(=O)Nc1cccc(Cl)c1`, the activity change, negative = inhibition entry is “inactive”.

With `O=C(Nc1cccc(F)c1)N[C@@H]1CC[C@H](CCNS(=O)(=O)c2cccc(Cl)c2)O[C@H]1CO`, the activity change, negative = inhibition entry was “inactive”.

In the case of `COc1cccc(S(=O)(=O)N2CC3(CN(C(=O)Nc4cccc(F)c4)[C@H](CO)c4[nH]c5cc(OC)ccc5c43)C2)c1`, the activity change, negative = inhibition entry is “inactive”.

On to `O=C(Nc1cccc(F)c1)N[C@H]1CC[C@@H](CCNS(=O)(=O)c2cccc(Cl)c2)O[C@H]1CO`, for which the activity change, negative = inhibition result is “inactive”.

`CC(C)OCCCn1c(=S)[nH]c2ccc(N3CCOCC3)cc2c1=O`: the activity change, negative = inhibition result is “inactive”.

Turning to `CN(C)CC(=O)Nc1ccc2c(c1)[C@H]1C[C@@H](CC(=O)NCCc3ccccc3)O[C@H](CO)[C@H]1O2`, the activity change, negative = inhibition entry is “inactive”.

For `Cn1cccc1C(=O)OCC(=O)NCCc1ccc(S(N)(=O)=O)cc1`, the activity change, negative = inhibition result is “inactive”.

`O=C(Nc1nc(-c2ccc3c(c2)OCO3)cs1)c1ccncc1`: the activity change, negative = inhibition entry is “inactive”.

For the molecule `CC1Cc2cc(-c3csc(NC(=O)Cc4cccs4)n3)ccc2N1S(C)(=O)=O` (stereo unspecified), the activity change, negative = inhibition result is “inactive”.

For `CS(=O)(=O)N1CCN(c2ccccc2NC(=O)C(c2ccccc2)c2ccccc2)CC1`, the activity change, negative = inhibition result was “inactive”.

Consider `CCCNC(=O)C[C@H]1C[C@H]2c3cc(NC(=O)CN(C)C)ccc3O[C@H]2[C@H](CO)O1`, for which the activity change, negative = inhibition entry was “inactive”.

Regarding `c1csc(-c2csc3ncnc(NCCCN4CCOCC4)c23)c1`, the activity change, negative = inhibition result was “inactive”.

In the case of `Clc1ccc(OCCN2CCN(c3ncnc4sccc34)CC2)cc1`, the activity change, negative = inhibition result is “inactive”.

For `Cc1cccc(C)c1NC(=O)N1CCN(c2nc3ccccc3s2)CC1`, the activity change, negative = inhibition result was “inactive”.

Regarding `C[C@@H]1CN([C@H](C)CO)C(=O)c2cc(NC(=O)Nc3ccccc3)ccc2O[C@@H]1CN(C)S(=O)(=O)c1ccccc1`, the activity change, negative = inhibition result is “inactive”.

For the molecule `Cc1nnc(SC(=O)N2c3ccccc3Sc3ccccc32)s1`, the activity change, negative = inhibition result is “inactive”.

On to `Cc1ccc(S(=O)(=O)N(C)C[C@@H]2Oc3cc(C#CC4CCCC4)ccc3S(=O)(=O)N([C@H](C)CO)C[C@H]2C)cc1`, for which the activity change, negative = inhibition entry is “inactive”.

In the case of `O=C(C[C@H]1C[C@H]2c3cc(NC(=O)Cc4ccncc4)ccc3O[C@H]2[C@@H](CO)O1)NCc1ccncc1`, the activity change, negative = inhibition entry is “inactive”.

Consider `O=C(C[C@@H]1C[C@H]2c3cc(NC(=O)NC4CCCCC4)ccc3O[C@H]2[C@@H](CO)O1)NCc1ccncc1`, for which the activity change, negative = inhibition entry was “inactive”.

As to `O=C(NNC(=O)C(c1ccccc1)c1ccccc1)c1ccccn1`, the activity change, negative = inhibition result is “inactive”.

Turning to `CN(Cc1cccs1)c1ncnc2sccc12`, the activity change, negative = inhibition result is “inactive”.

Take `O=C(COC(=O)c1ncc(Cl)c(Cl)c1Cl)NCc1cccs1`: the activity change, negative = inhibition entry was “inactive”.

Turning to `COc1ccc(-c2cn3c(C)c(C(=O)Nc4cccc(NC(C)=O)c4)sc3n2)cc1`, the activity change, negative = inhibition entry was “inactive”.

Regarding `O=C1COc2ccc(-c3csc(=Nc4ccc(OC(F)F)cc4)n3CC3CCCO3)cc2N1` (stereo unspecified), the activity change, negative = inhibition result is “inactive”.

As for `CCc1ccc(-c2nc(CN3CCC(C(=O)NCCc4ccc(OC)c(OC)c4)CC3)c(C)o2)cc1`, the activity change, negative = inhibition entry was “inactive”.

With `CC(NNC(=S)N1CCCCCC1)c1ccc2ccccc2n1` (stereo unspecified), the activity change, negative = inhibition entry was “inactive”.

Take `CCN1C(=O)[C@H]2[C@@H](c3ccc(C(F)(F)F)cc3)N[C@]3(CCCN(Cc4ccccc4)C3=O)[C@H]2C1=O`: the activity change, negative = inhibition result is “inactive”.

For `O=C(Cn1ncc2c(=O)oc3ccccc3c21)N1CCC(N2CCCCC2)CC1`, the activity change, negative = inhibition entry is “inactive”.

Consider `COc1ccc(CCNC(=O)C2CCCN(Cc3nc(-c4cccc(Cl)c4)oc3C)C2)cc1OC` (stereo unspecified), for which the activity change, negative = inhibition entry is “inactive”.

Turning to `C[C@@H]1CN([C@H](C)CO)C(=O)c2cccc(NC(=O)c3ccncc3)c2O[C@@H]1CN(C)Cc1ccc(C(=O)O)cc1`, the activity change, negative = inhibition entry is “inactive”.

On to `C[C@@H]1CN([C@H](C)CO)C(=O)c2cccc(NC(=O)c3cnccn3)c2O[C@H]1CN(C)Cc1ccccc1`, for which the activity change, negative = inhibition entry is “inactive”.

In the case of `CCCNC(=O)C[C@@H]1C[C@H]2c3cc(NC(=O)Cc4ccncc4)ccc3O[C@H]2[C@H](CO)O1`, the activity change, negative = inhibition entry is “inactive”.

As to `COC(=O)c1ccc(C(=O)NC2CCCc3c2cnn3-c2ccc(C)c(C)c2)cc1` (stereo unspecified), the activity change, negative = inhibition entry is “inactive”.

Regarding `COc1ccccc1N1CCN(Cc2ccc(O)c3ncccc23)CC1`, the activity change, negative = inhibition entry was “inactive”.

For `CC1CCCN(C(=O)c2ccc(S(=O)(=O)N3CCC(c4nc5ccccc5s4)CC3)cc2)C1` (stereo unspecified), the activity change, negative = inhibition result is “inactive”.

`O=C(Nc1ccc(S(=O)(=O)N2CCN(Cc3ccccc3)CC2)cc1)c1cnccn1`: the activity change, negative = inhibition result was “inactive”.

For `COc1ccc(S(=O)(=O)N[C@@H]2C=C[C@H](CC(=O)N3CCC(Cc4ccccc4)CC3)O[C@@H]2CO)cc1`, the activity change, negative = inhibition result was “inactive”.

On to `COc1cccc(S(=O)(=O)N[C@H]2CC[C@@H](CCN)O[C@@H]2CO)c1`, for which the activity change, negative = inhibition entry is “inactive”.

Turning to `O=C(Cc1ccccc1)N[C@@H]1C=C[C@H](CC(=O)N2CCCCC2)O[C@@H]1CO`, the activity change, negative = inhibition result was “inactive”.

For the molecule `COc1cccc(S(=O)(=O)N[C@@H]2CC[C@H](CCN)O[C@H]2CO)c1`, the activity change, negative = inhibition result is “inactive”.

As for `CCCCCn1c(=O)[nH]c2cc(C(=O)N3CCN(Cc4ccc5c(c4)OCO5)CC3)ccc2c1=O`, the activity change, negative = inhibition result is “inactive”.

In the case of `CCc1cnc(N2[C@H](C#N)[C@H](c3ccc(C#Cc4ccccc4F)cc3)[C@H]2CO)s1`, the activity change, negative = inhibition result was “inactive”.

Consider `Cc1ccc(C(=O)NCc2ccccn2)cc1S(=O)(=O)N1CCCCC1`, for which the activity change, negative = inhibition result is “inactive”.

As for `CN(C(=O)c1cccc(NC(=O)Cc2cccc(NC(=O)C3CCCN(C(=O)C4CCC4)C3)c2)c1)C1CCC1` (stereo unspecified), the activity change, negative = inhibition entry was “inactive”.

Take `CCCn1c(=S)[nH]c2cc(C(=O)N3CCCC(C(=O)OCC)C3)ccc2c1=O` (stereo unspecified): the activity change, negative = inhibition entry was “inactive”.

Consider `COc1ccc(S(=O)(=O)NC[C@@H]2CC[C@H]3[C@H](CN3Cc3cc(F)ccc3F)O2)cc1`, for which the activity change, negative = inhibition entry is “inactive”.

For the molecule `COCC(C)n1c(-c2ccc3c(c2)NC(=O)CO3)csc1=Nc1ccc(OC(F)F)cc1` (stereo unspecified), the activity change, negative = inhibition result was “inactive”.

As for `C[C@@H]1CN([C@H](C)CO)C(=O)c2cccc(NS(=O)(=O)c3cn(C)cn3)c2O[C@H]1CN(C)C(=O)Nc1ccc(F)cc1`, the activity change, negative = inhibition entry was “inactive”.

Consider `O=C(N/N=C/c1ccc(-n2ccnc2)cc1)c1cccs1`, for which the activity change, negative = inhibition result is “inactive”.

For the molecule `Cc1ccc(NC(=O)c2ccc(CN3CCc4ccccc4C3)cc2)cc1`, the activity change, negative = inhibition entry was “inactive”.

`O=C(Nc1ccc(S(=O)(=O)N2CCCC2)cc1)c1ccc(CN2CCOCC2)cc1`: the activity change, negative = inhibition entry is “inactive”.

As to `C=C(C)CN(CC)c1nc(N)c2c(N)nc3c(c2c1C#N)CC(=O)N3C12CC3CC(CC(C3)C1)C2`, the activity change, negative = inhibition entry is “inactive”.

In the case of `CCc1nc(N2CCCCC2C)c2oc3ccccc3c2n1` (stereo unspecified), the activity change, negative = inhibition entry was “inactive”.

`CCOc1ccc2c(c1)-c1c(ssc1=S)C(C)(C)N2C(=O)c1ccco1`: the activity change, negative = inhibition entry is “inactive”.

Consider `O=C(COC(=O)c1cccc(S(=O)(=O)N2CCOCC2)c1)NCc1ccccc1`, for which the activity change, negative = inhibition entry was “inactive”.

In the case of `CC(C)OCCCNc1ncnc2c1[nH]c1ccccc12`, the activity change, negative = inhibition result is “inactive”.

As to `Cc1ccccc1OCCCCn1cnc2ccccc21`, the activity change, negative = inhibition entry is “inactive”.

With `COCC(=O)Nc1ccc2c(c1)C(=O)N(C)C[C@@H](OC)[C@H](C)CN(C(C)=O)[C@H](C)CO2`, the activity change, negative = inhibition entry was “inactive”.

Consider `CCN(CC)CCN(C(=O)c1cc(Cl)sc1Cl)c1nc2cc3c(cc2s1)OCO3`, for which the activity change, negative = inhibition entry was “inactive”.

`O=C(C[C@H]1C[C@@H]2c3cc(NC(=O)C4CCOCC4)ccc3O[C@@H]2[C@@H](CO)O1)NCc1ccccc1F`: the activity change, negative = inhibition entry is “inactive”.

In the case of `O=C(C[C@@H]1C=C[C@@H](NC(=O)Nc2ccc3c(c2)OCO3)[C@H](CO)O1)NCc1ccc(F)cc1`, the activity change, negative = inhibition entry is “inactive”.

As for `CCS(=O)(=O)N[C@H]1CC[C@@H](CC(=O)NCc2ccc(Cl)cc2)O[C@@H]1CO`, the activity change, negative = inhibition entry is “inactive”.

Consider `COc1cccc(CNC(=O)C[C@@H]2C=C[C@H](NC(=O)C3CCC3)[C@H](CO)O2)c1`, for which the activity change, negative = inhibition entry was “inactive”.

In the case of `O=C(Nc1cccc(F)c1)N[C@@H]1CC[C@H](CCNS(=O)(=O)c2cccc(Cl)c2)O[C@@H]1CO`, the activity change, negative = inhibition result is “inactive”.

For the molecule `COc1ccccc1CNC(=O)C[C@H]1C[C@@H]2c3cc(NC(=O)c4cccnc4)ccc3O[C@@H]2[C@@H](CO)O1`, the activity change, negative = inhibition result was “inactive”.

Turning to `C[C@@H]1CN([C@H](C)CO)C(=O)c2cccc(NS(=O)(=O)c3ccc(Cl)cc3)c2O[C@H]1CN(C)CC1CCCCC1`, the activity change, negative = inhibition entry is “inactive”.

In the case of `COC(=O)c1ccc(NC(=O)c2ccc(CN3CCOCC3)cc2)cc1`, the activity change, negative = inhibition result was “inactive”.

Turning to `OC1(c2ccc(OC(F)F)cc2)CSC(=Nc2cccnc2)N1C1CC1` (stereo unspecified), the activity change, negative = inhibition result is “inactive”.

With `Cc1cc(Cl)c(S(=O)(=O)N2CCCC2)cc1OCC(=O)NC1CCCCC1`, the activity change, negative = inhibition entry is “inactive”.

Regarding `COCCCn1c(-c2ccc(S(=O)(=O)N3CCOCC3)cc2)csc1=Nc1ccccc1`, the activity change, negative = inhibition result was “inactive”.

Take `CN(C)S(=O)(=O)c1ccc(C(=O)Nc2nc(-c3cccs3)cs2)cc1`: the activity change, negative = inhibition result is “inactive”.

For the molecule `COCC(=O)Nc1ccc2c(c1)C(=O)N(C)C[C@@H](OC)[C@@H](C)CN(C)[C@H](C)CO2`, the activity change, negative = inhibition result is “inactive”.

Take `CCCC(=O)Nc1ccc2c(c1)C(=O)N(C)C[C@@H](OC)[C@@H](C)CN(Cc1nccs1)[C@@H](C)CO2`: the activity change, negative = inhibition entry is “inactive”.

Values taken from PubChem BioAssay AID652057 (Broad Institute, 2013).
